Data taken from PubChem BioAssay (NCATS).
Inconclusive results are not listed. A call without a number means that no potency is given here. Active and inactive are the calls of the source. Calls follow the shape of the dose curve; as a rule, active = well fitted inhibition curve with a large enough effect; inconclusive = small, poorly fitted or top-dose-only effect; inactive = flat fitted curve, though single readings scatter. Peptide text beside a SMILES is read from it.

Molecular target: Luciferin 4-monooxygenase (Photinus pyralis) (UniProt P08659)
Sequence (P08659 whole entry, looked up): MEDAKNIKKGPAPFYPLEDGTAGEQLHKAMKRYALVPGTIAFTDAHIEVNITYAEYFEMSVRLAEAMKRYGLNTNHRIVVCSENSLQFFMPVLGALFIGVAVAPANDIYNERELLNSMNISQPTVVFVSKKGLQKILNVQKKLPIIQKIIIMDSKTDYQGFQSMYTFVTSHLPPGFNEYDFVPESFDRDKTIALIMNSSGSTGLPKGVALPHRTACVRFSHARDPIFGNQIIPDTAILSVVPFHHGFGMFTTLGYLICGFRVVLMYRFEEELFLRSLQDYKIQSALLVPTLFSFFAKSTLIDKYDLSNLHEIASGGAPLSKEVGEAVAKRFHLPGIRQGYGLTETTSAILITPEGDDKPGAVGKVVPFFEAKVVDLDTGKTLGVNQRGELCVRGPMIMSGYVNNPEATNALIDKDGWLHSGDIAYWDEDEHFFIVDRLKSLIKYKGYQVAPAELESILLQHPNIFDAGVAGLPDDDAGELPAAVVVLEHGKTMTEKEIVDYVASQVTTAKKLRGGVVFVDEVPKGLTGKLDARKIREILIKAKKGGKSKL
Assay: Biochemical firefly luciferase enzyme assay for NPC (AID 624030); also: nearly all actives have a fitted effect of over 70% in size
Conditions: purified P. pyralis luciferase, luminescence, 5 min; series mostly up to 24.9 µM
Description: Charcot-Marie-Tooth-Association [CMTA] National Center for Advancing Translational Sciences [NCATS] Charcot-Marie-Tooth (CMT) disease was first characterized by Jean-Martin Charcot and Pierre Marie in France and, independently, by Howard Henry Tooth in England in 1886. CMT is one of the most common inherited neurological diseases, affecting approximately 1 in 2,500 Americans. […] The most prevalent type of CMT is known as CMT1A and caused by a duplication of the PMP22 gene which leads to over-expression of this protein. PMP22 is a glycosylated intrinsic membrane protein accounting for 2-5% of the myelin protein content, and its over-expression results in demyelination and subsequently axonal loss. A pair of cellular transcription-based assays was developed in the S16 rat Schwann cell lines (Hai, M., et al., 2002) stably transfected with orthogonal reporters - firefly luciferase (Fluc) and beta-lactamase (beta-Lac) - whose expression is driven by an intronic regulatory element of the PMP22 gene (Jones, E.A., et al., 2011) to recapitulate endogenous expression of PMP22. A comprehensive library of approved drugs, the NCGC Pharmaceutical Collection (Huang, R., et al., 2011), was screened in the cross-validating platform of the orthogonal reporter assays to identify drug modulators inhibitory towards PMP22 expression. A set of counter-screens was devised to address non-specific activity of the library. An ATP-dependent CellTiter-Glo assay (developed by Promega Corp) was utilized to control cell viability. In addition, biochemical Fluc enzyme assay was performed to assess direct inhibition of the Fluc enzymatic activity. References Hai, M., Muja, N., DeVries, G.H., Quarles, R.H. and Patel, P.I. Comparative analysis of Schwann cell lines as model systems for myelin gene transcription studies. J Neurosci Res, 2002. 69(4): pp 497-508 Huang, R., Southall, N., Wang, Y., Yasgar A., Shinn P., Jadhav, A. , Nguyen, D.-T. and Austin, C.P., The NCGC pharmaceutical collection: a comprehensive resource of clinically approved drugs enabling repurposing and chemical genomics. Sci Transl Med, 2011. 3(80): p. 80ps16.
Compounds were transferred to the plates in 23nl, and one microliter/well luciferase enzyme-buffer solution (10 nM P. pyralis luciferase and 50 mM Tris Acetate final concentrations) was dispensed yielding a final reaction volume of […]. Luciferase luminescence was measured by a ViewLux plate reader within 5 minutes of enzyme-buffer addition. The % activity was determined by normalizing to the average readings of PTC124 (a positive control) relative to DMSO (0% Activity). The concentration-effect curves were then classified based on curve quality (r2), response magnitude and degree of measured activity.

Row | SMILES | Potency
1 | O=C(O)C(O)C(O)C(O)C(O)C(=O)O (stereo not given) | inactive
2 | CC1(C)[C@@H](OC(=O)CCC(=O)O)CC[C@@]2(C)[C@H]1CC[C@@]1(C)[C@H]2C(=O)C=C2[C@H]3C[C@](C)(C(=O)O)CC[C@]3(C)CC[C@@]21C | inactive
3 | C=C1c2c(Cl)ccc(O)c2C(O)=C2C(=O)[C@@]3(O)C(O)=C(C(N)=O)C(=O)[C@@H](N(C)C)[C@@H]3[C@@H](O)[C@H]12 | inactive
4 | COc1ccc(OC)c([C@H](O)CNC(=O)CN)c1 | inactive
5 | CC(C)(C)NC[C@H](O)COc1cccc2c1CCC(=O)N2 | inactive
6 | OCC1OC(n2cnc3c(=S)nc[nH]c32)C(O)C1O (stereo not given) | inactive
7 | CC(=C(CCOP(=O)(O)O)SC(=O)c1ccccc1)N(C=O)Cc1cnc(C)nc1N | inactive
8 | CCc1c(C)[nH]c2c1C(=O)[C@H](CN1CCOCC1)CC2 | inactive
9 | CC(=O)O[C@H]1C[C@@]2(C)[C@H](C[C@@H](O)[C@H]3[C@@]4(C)CC[C@@H](O)[C@@H](C)[C@H]4CC[C@@]32C)C1=C(CCC=C(C)C)C(=O)O | inactive
10 | CCO[C@H]1O[C@@H]([C@H](COCc2ccccc2)OCc2ccccc2)[C@@H](OCc2ccccc2)[C@H]1O | inactive
11 | CC(=O)OCC(=O)[C@@]12OC3(CCCC3)OC1CC1C3CCC4=CC(=O)C=C[C@@]4(C)[C@]3(F)C(O)C[C@]12C (stereo not given in full) | inactive
12 | NC(=O)c1cc[n+](CC2=C(C(=O)[O-])N3C(=O)[C@@H](NC(=O)Cc4cccs4)[C@@H]3SC2)cc1 | inactive
13 | Cc1ccsc1/C=C\C1=NCCCN1C | inactive
14 | O=C(O)COCCN1CCN([C@@H](c2ccccc2)c2ccc(Cl)cc2)CC1 | inactive
15 | CS(=O)(=O)c1ccc([C@H](O)[C@H](CO)NC(=O)C(Cl)Cl)cc1 | inactive
16 | CC1(C)OC2CO[C@]3(COS(N)(=O)=O)OC(C)(C)OC3C2O1 (stereo not given in full) | inactive
17 | CO/N=C(\C(=O)NC1C(=O)N2C(C(=O)OCOC(=O)C(C)(C)C)=C(/C=C\c3scnc3C)CSC12)c1csc(N)n1 (stereo not given) | inactive
18 | CCOC(=O)[C@H](CCc1ccccc1)N[C@@H](C)C(=O)N1[C@H](C(=O)O)C[C@H]2CCC[C@@H]21 | inactive
19 | CN[C@H]1[C@H](O)[C@@H](O[C@@H]2[C@H](O)[C@@H](O[C@H]3OC(CN)=CC[C@H]3N)[C@@H](N)C[C@H]2N)OC[C@@]1(C)O | inactive
20 | Cc1cccc(C)c1NC(=O)[C@H](C)N | inactive

Row | SMILES | Potency
21 | CO[C@H]1[C@@H](OC(N)=O)[C@H](O)[C@@H](Oc2ccc3c(O)c(NC(=O)c4ccc(O)c(CC=C(C)C)c4)c(=O)oc3c2C)OC1(C)C | inactive
22 | CC(=O)[C@@]1(O)CC[C@H]2[C@H]3C[C@@H](C)C4=CC(=O)C=C[C@]4(C)[C@@]3(F)[C@@H](O)C[C@]21C | inactive
23 | COC(=O)C(Cc1ccccc1)NC(=O)C(N)CC(=O)O (stereo not drawn) (H-Asp-Phe-OMe; configuration not given here) | inactive
24 | CC(C)(C)NC[C@H](O)COc1cccc2c1C[C@@H](O)[C@@H](O)C2 | inactive
25 | O=C(O)CN(CC(=O)O)Cc1cc2c(-c3ccccc3C(=O)O)c3cc(CN(CC(=O)O)CC(=O)O)c(=O)cc-3oc2cc1O | inactive
26 | CCCC(=O)Nc1ccc(OC[C@@H](O)CNC(C)C)c(C(C)=O)c1 | inactive
27 | CC(=O)OC1CCC2C3CCc4cc(O)ccc4C3CCC12C (stereo not given) | inactive
28 | O=C(O)CCCCC1SCC2NC(=O)NC21 (stereo not given) | inactive
29 | OCC1O[C@H](OC2C(CO)O[C@@](O)(CO)C2O)C(O)C(O)C1O (stereo not given in full) | inactive
30 | COC(=O)C1=C(C)NC(C)=C(C(=O)OC(C)C)[C@H]1c1cccc2nonc12 | inactive
31 | CC(=O)[C@]1(O)CCC2C3C=C(Cl)C4=CC(=O)C5CC5[C@@]4(C)C3CC[C@]21C (stereo not given in full) | inactive
32 | Nc1nc2ncc(CNc3ccc(C(=O)NC(CCC(=O)O)C(=O)O)cc3)nc2c(=O)[nH]1 (stereo not given) | inactive
33 | CC1=C(C(=O)O)N2C(=O)[C@@H](NC(=O)[C@@H](N)c3ccc(O)cc3)[C@@H]2SC1 | inactive
34 | C#C[C@@]1(O)CC[C@@H]2[C@@H]3CCC4=C(CCC(=O)C4)[C@H]3CC[C@]21C | inactive
35 | CCN1CCC[C@@H](OC(=O)C(c2ccccc2)c2ccccc2)C1 | inactive
36 | CN(C)CCOC(=O)[C@@H](c1ccccc1)C1(O)CCCC1 | inactive
37 | NC[C@@H]1O[C@H](O[C@@H]2[C@H](O[C@@H]3O[C@H](CO)[C@@H](O)[C@@H]3O)[C@@H](O)[C@@H](N)C[C@H]2N)[C@@H](N)[C@H](O)[C@@H]1O | inactive
38 | CC(C)NC[C@H]1CCc2cc(CO)c([N+](=O)[O-])cc2N1 | inactive
39 | Cc1cccc(CN2CCN([C@@H](c3ccccc3)c3ccc(Cl)cc3)CC2)c1 | inactive
40 | CCC(C)C(=O)OC1CC(O)C=C2C=CC(C)C(CCC(O)CC(O)CC(=O)O)C21 (stereo not given) | inactive
